Laboratory results from PubChem BioAssay (NCATS).
Inconclusive results are not listed. The source made the active and inactive calls. Calls come from the whole dose curve; as a rule, active = well fitted curve in the direction sought with a large enough effect; inconclusive = small, poorly fitted or top-dose-only effect, or another doubt; inactive = no such curve, though single readings can be large; an effect the other way counts as inactive or inconclusive.

Legend:
[1] = qHTS of pediatric cancer cell lines to identify multiple opportunities for drug repurposing: Primary screen for TC32 cells (AID 1347089); note: nearly all actives have a fitted effect of over 60% in size
Procedure, shortened: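 In the primary qHTS, MIPE compounds were tested at 11 concentrations (0.78 nM to 46 µM) and NPC compounds at 8 (0.59 nM to 46 µM) on TC32 cells for 48 h. CellTiter-Glo luminescence gave viability.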

[2] = qHTS of pediatric cancer cell lines to identify multiple opportunities for drug repurposing: Primary screen for DAOY cells (AID 1347090); note: series mostly up to about 46 µM; nearly all actives have a fitted effect of over 55% in size
Procedure, shortened: (§1)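 Eight- or eleven-point concentration series, 48 h treatment at 37 degrees C in growth media; readout CellTiter-Glo luminescence. Potency and efficacy were taken from the concentration-response curves.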

[3] = qHTS of pediatric cancer cell lines to identify multiple opportunities for drug repurposing: Primary screen for SJ-GBM2 cells (AID 1347091)
Procedure, shortened: as §1

[4] = qHTS of pediatric cancer cell lines to identify multiple opportunities for drug repurposing: Primary screen for A673 cells (AID 1347092); note: nearly all actives have a fitted effect of over 45% in size
Procedure, shortened: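 48 h compound exposure, A673, 500-1,000 cells/well, 37 degrees C/5% CO2. MIPE: 11-point, 0.78 nM-46 µM; NPC: 8-point, 0.59 nM-46 µM (final). Readout CellTiter-Glo luminescence after 15 min RT.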

[5] = qHTS of pediatric cancer cell lines to identify multiple opportunities for drug repurposing: Primary screen for SK-N-MC cells (AID 1347093); note: series mostly up to about 46 µM
Procedure, shortened: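 Metabolically active cells were quantified by ATP-dependent luminescence (CellTiter-Glo, 15 min at room temperature) following 48 h treatment. Cells had been plated at 500-1,000 per well and settled for 5 h beforehand.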

[6] = qHTS of pediatric cancer cell lines to identify multiple opportunities for drug repurposing: Primary screen for BT-37 cells (AID 1347094); note: series mostly up to about 57 µM
Procedure, shortened: (§2)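 ATP-based luminescence (CellTiter-Glo) quantifies viability after a 48-hour exposure. Compounds are dosed across 8 or 11 final concentrations; DMSO and 2.3 µM bortezomib serve as controls.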

[7] = qHTS of pediatric cancer cell lines to identify multiple opportunities for drug repurposing: Primary screen for NB-EBc1 cells (AID 1347095)
Procedure, shortened: as §2

[8] = qHTS of pediatric cancer cell lines to identify multiple opportunities for drug repurposing: Primary screen for U-2 OS cells (AID 1347096); note: nearly all actives have a fitted effect of over 50% in size
Procedure, shortened: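 Cells (500-1,000/well) in growth media were settled 5 h at 37 degrees C, then given compounds for 48 h. Viability was read as CellTiter-Glo luminescence. Primary runs used MIPE at 11 points (0.78 nM-46 µM) and NPC at 8 points (0.59 nM-46 µM); follow-ups used 11 points.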

Measured: Potency

Cn1c(=O)c2c(ncn2CC2OCCO2)n(C)c1=O
inactive: all assays above

C[C@@H](O)[C@H](N)C(=O)O
inactive: all assays above

COc1cc2[nH]c(=O)[nH]c(=O)c2cc1OC
inactive: all assays above

COc1ccccc1O
inactive: all assays above

CCOC(CN1CCN(CC(C)C(=O)c2ccccc2)CC1)c1ccccc1 (stereo unspecified)
inactive: all assays above

O=C(O)[C@@H]1CSCN1
inactive: all assays above

CC1(C)S[C@@H]2[C@H](NC(=O)Cc3ccccc3)C(=O)N2[C@H]1C(=O)O (tested in a mixture with another compound)
inactive: all assays above

CCCCOc1cc(C(=O)OCCN(CC)CC)ccc1N
inactive: all assays above

OC[C@H]1O[C@@H](O[C@@H]2[C@@H](CO)O[C@](O)(CO)[C@H]2O)[C@H](O)[C@@H](O)[C@H]1O
inactive: all assays above

Cc1cc2nc3c(=O)[nH]c(=O)nc-3n(C[C@H](O)[C@H](O)[C@H](O)CO)c2cc1C
inactive: all assays above

Cc1cc2c(cc1S(N)(=O)=O)S(=O)(=O)CCC2
inactive: all assays above

COc1ccc(S(=O)(=O)Nc2nnc(CC(C)C)s2)cc1
inactive: all assays above

C[C@@H]1CCN(C(=O)[C@H](CCCN=C(N)N)NS(=O)(=O)c2cccc3c2NC[C@H](C)C3)[C@@H](C(=O)O)C1
inactive: all assays above

NC(=O)c1ncn([C@@H]2O[C@H](CO)[C@@H](O)[C@H]2O)c1N
inactive: all assays above

N[C@H](C(=O)O)c1ccc(O)cc1
inactive: all assays above

C[C@H]1O[C@H](O[C@H]2[C@H](O)[C@@H](O)[C@@H](O[C@H]3[C@H](O)[C@@H](O)[C@H](O)O[C@@H]3CO)O[C@@H]2CO)[C@H](O)[C@@H](O)[C@@H]1N[C@H]1C=C(CO)[C@@H](O)[C@H](O)[C@H]1O
inactive: all assays above

[O-][n+]1cccc(CO)c1
inactive: all assays above
